PubChem BioAssay (EPA / NIEHS)
“And” between values parts separate entries of the source, which are not always exact repeats. Equal entries are not always repeated. Inconclusive results are not listed. Where a structure was tested more than once in an assay, its records may differ in their call. The source made the active and inactive calls. Rule for the calls, unless noted: active = hit-call score of the fitted dose curve at least 0.9, where 1 is the maximum; inactive = score below 0.9.

What was measured:
[1] = ATG_TCF_b_cat_CIS: Attagene CIS-FACTORIAL HepG2 Assay for human T-Cell-Factor with beta-catenin (TCF/b-cat) (AID 2282965); settings: HepG2 TCF/beta-catenin cis-reporter transcription, actives raise or lower the signal
In short: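 HepG2, transient MRTU transfection, cis-element-driven reporters (endogenous TFs). 24 h compound exposure. Readout: reporter mRNA by RT-PCR + 6-FAM primer extension, HpaI digest, capillary electrophoresis. Gain/loss fit vs DMSO baseline.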

[2] = ATG_TAL_CIS: Attagene CIS-FACTORIAL HepG2 Assay for human TAL Basal Promoter (AID 2282966); settings: HepG2 Attagene cis-factorial TAL promoter reporter; actives raise or lower the signal;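 note: background control endpoint measuring basal TAL promoter reporter mRNA not a specific factor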
In short: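 HepG2, transient MRTU transfection, 24 h compound exposure; RNA → oligo(dT) RT → PCR → 6-FAM primer extension → HpaI digest → CE fluorescence. Bidirectional curve fit vs DMSO. Background-control readout.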

[3] = ATG_TGFb_CIS: Attagene CIS-FACTORIAL HepG2 Assay for human Transforming Growth Factor (TGF) (AID 2282967); settings: HepG2 Attagene CIS TGFb reporter, mRNA transcription; actives raise or lower the signal
In short: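 Cells were dosed for 24 hours, after which total RNA was reverse-transcribed and reporter sequences amplified, labeled and sized by capillary electrophoresis. Activity was fitted in both directions against DMSO.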

[4] = ATG_VDRE_CIS: Attagene CIS-FACTORIAL HepG2 Assay for human Vitamin D Receptor Element (VDRE) (AID 2282968); settings: HepG2 VDRE cis-reporter transcription, actives raise or lower the signal
In short: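 Transient MRTU transfection of HepG2, 24 h compound exposure. Readout: reporter transcripts via RT-PCR and capillary electrophoresis, fluorescence. Bidirectional fit vs DMSO.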

[5] = target: Nuclear receptor subfamily 1 group I member 3 (Homo sapiens) (UniProt Q14994); experiment: ATG_CAR_TRANS: Attagene TRANS-FACTORIAL HepG2 Assay for human Constitutive Androstane Receptor (CAR) (AID 2282969; active = hit-call score of the fitted dose curve at least 0.9, where 1 is the maximum;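 note: activators raise reporter mRNA above DMSO so AC50 marks induction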); settings: HepG2 Attagene TRANS-FACTORIAL CAR reporter
Nuclear receptor subfamily 1 group I member 3 (Homo sapiens), sequence (Q14994 whole entry, looked up, the tested form may be a part): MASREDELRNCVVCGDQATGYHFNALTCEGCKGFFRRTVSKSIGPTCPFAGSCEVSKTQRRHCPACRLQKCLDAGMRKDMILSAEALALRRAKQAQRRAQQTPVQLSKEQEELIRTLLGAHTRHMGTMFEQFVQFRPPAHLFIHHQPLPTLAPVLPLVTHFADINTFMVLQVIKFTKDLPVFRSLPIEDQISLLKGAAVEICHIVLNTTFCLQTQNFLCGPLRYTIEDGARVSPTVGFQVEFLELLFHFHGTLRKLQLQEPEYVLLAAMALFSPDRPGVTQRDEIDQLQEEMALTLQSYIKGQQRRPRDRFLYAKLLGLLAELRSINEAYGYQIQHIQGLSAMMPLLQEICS
In short: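 Transiently transfected HepG2, multiplex TRANS reporters (CAR-Gal4 chimera driving GAL4-UAS reporter). 24 h dosing. Readout: reporter transcript by RT-PCR + capillary electrophoresis, fluorescence intensity; positive direction vs DMSO.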

[6] = target: Estrogen receptor (Homo sapiens) (UniProt P03372); experiment: ATG_ERa_TRANS: Attagene TRANS-FACTORIAL HepG2 Assay for human Estrogen Receptor alpha (ERa) (AID 2282970; active = hit-call score of the fitted dose curve at least 0.9, where 1 is the maximum); settings: HepG2 Attagene TRANS ERa GAL4 reporter, mRNA
Estrogen receptor (Homo sapiens), sequence (P03372 whole entry, looked up, the tested form may be a part): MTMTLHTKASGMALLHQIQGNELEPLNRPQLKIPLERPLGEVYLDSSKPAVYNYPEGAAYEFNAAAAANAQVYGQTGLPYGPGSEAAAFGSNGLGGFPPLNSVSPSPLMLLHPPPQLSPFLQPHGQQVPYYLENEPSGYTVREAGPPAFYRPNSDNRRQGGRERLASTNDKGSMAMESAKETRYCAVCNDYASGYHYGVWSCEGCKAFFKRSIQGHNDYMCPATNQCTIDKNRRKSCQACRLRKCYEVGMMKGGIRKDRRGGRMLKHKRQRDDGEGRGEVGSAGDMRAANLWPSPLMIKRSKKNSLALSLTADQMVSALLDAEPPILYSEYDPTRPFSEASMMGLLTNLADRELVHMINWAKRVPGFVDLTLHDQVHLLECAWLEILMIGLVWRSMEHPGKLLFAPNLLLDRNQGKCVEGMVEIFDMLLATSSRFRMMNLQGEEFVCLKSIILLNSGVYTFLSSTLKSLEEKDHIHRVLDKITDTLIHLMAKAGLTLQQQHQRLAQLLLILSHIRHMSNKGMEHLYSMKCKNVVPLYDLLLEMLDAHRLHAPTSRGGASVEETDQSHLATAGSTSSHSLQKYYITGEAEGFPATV
In short: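 Reporter mRNA induction after 24 hours, detected by fluorescent RT-PCR and capillary electrophoresis, gives the read-out. Cells are HepG2 transiently transfected with GAL4-UAS reporter transcription units responding to chimeric NR-Gal4. Activity is taken as gain of signal over DMSO baseline.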

[7] = target: X-box-binding protein 1 (Homo sapiens) (UniProt P17861); experiment: ATG_Xbp1_CIS: Attagene CIS-FACTORIAL HepG2 Assay for human X-box Binding Protein 1 (XBP1) (AID 2282972); settings: HepG2 XBP1 cis-element reporter, Attagene multiplex; actives raise or lower the signal
X-box-binding protein 1 (Homo sapiens), sequence (P17861 whole entry, looked up): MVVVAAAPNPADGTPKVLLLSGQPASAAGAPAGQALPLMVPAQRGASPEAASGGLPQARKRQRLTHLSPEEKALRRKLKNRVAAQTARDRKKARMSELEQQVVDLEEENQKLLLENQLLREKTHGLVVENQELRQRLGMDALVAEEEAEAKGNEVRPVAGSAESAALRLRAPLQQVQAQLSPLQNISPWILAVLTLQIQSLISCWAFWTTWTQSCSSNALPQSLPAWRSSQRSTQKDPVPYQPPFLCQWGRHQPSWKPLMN
In short: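 Human hepatoma HepG2, cis-element reporter system, 24 h treatment; mRNA quantified by RT-PCR/CE fluorescence; fit relative to DMSO.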

[8] = ATG_M_19_TRANS: Attagene TRANS-FACTORIAL HepG2 Assay for M19 Transcription Factor (Internal Marker) (AID 2282974; active = hit-call score of the fitted dose curve at least 0.9, where 1 is the maximum); settings: HepG2 Attagene TRANS-FACTORIAL M19 internal marker reporter
In short: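 Using RT-PCR and capillary electrophoresis, reporter mRNA from transiently transfected human HepG2 cells was quantified following 24 h exposure; activity was fitted in the positive direction against DMSO.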

[9] = target: Steroid hormone receptor ERR1 (Homo sapiens) (UniProt P11474); experiment: ATG_ERRa_TRANS: Attagene TRANS-FACTORIAL HepG2 Assay for human Estrogen-Related Receptor alpha (ERRa) (AID 2282971; active = hit-call score of the fitted dose curve at least 0.9, where 1 is the maximum); settings: HepG2 Attagene TRANS reporter, ERRa transactivation
Steroid hormone receptor ERR1 (Homo sapiens), sequence (P11474 whole entry, looked up, the tested form may be a part): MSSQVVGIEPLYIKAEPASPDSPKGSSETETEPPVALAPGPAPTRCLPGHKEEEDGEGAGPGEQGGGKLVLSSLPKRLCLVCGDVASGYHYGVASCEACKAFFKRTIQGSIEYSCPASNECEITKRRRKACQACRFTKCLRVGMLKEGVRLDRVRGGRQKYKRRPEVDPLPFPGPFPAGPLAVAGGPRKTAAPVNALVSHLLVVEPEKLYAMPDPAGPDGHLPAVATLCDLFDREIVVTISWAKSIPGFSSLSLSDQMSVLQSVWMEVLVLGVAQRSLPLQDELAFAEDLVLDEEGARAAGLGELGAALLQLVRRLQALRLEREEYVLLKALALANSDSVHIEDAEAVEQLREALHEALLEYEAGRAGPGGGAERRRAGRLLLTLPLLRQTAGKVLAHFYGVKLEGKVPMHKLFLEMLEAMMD
In short: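 Transfected HepG2, 24 h dosing, ERRa-Gal4 chimera driving GAL4-UAS reporter. Readout: reporter mRNA via RT-PCR plus capillary electrophoresis (fluorescence). Positive direction vs DMSO control.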

[10] = target: Androgen receptor (Homo sapiens) (UniProt P10275); experiment: ATG_AR_TRANS: Attagene TRANS-FACTORIAL HepG2 Assay for human Androgen Receptor (AR) (AID 2282973; active = hit-call score of the fitted dose curve at least 0.9, where 1 is the maximum); settings: HepG2 Attagene TRANS-FACTORIAL AR reporter transcription
Androgen receptor (Homo sapiens), sequence (P10275 whole entry, looked up, the tested form may be a part): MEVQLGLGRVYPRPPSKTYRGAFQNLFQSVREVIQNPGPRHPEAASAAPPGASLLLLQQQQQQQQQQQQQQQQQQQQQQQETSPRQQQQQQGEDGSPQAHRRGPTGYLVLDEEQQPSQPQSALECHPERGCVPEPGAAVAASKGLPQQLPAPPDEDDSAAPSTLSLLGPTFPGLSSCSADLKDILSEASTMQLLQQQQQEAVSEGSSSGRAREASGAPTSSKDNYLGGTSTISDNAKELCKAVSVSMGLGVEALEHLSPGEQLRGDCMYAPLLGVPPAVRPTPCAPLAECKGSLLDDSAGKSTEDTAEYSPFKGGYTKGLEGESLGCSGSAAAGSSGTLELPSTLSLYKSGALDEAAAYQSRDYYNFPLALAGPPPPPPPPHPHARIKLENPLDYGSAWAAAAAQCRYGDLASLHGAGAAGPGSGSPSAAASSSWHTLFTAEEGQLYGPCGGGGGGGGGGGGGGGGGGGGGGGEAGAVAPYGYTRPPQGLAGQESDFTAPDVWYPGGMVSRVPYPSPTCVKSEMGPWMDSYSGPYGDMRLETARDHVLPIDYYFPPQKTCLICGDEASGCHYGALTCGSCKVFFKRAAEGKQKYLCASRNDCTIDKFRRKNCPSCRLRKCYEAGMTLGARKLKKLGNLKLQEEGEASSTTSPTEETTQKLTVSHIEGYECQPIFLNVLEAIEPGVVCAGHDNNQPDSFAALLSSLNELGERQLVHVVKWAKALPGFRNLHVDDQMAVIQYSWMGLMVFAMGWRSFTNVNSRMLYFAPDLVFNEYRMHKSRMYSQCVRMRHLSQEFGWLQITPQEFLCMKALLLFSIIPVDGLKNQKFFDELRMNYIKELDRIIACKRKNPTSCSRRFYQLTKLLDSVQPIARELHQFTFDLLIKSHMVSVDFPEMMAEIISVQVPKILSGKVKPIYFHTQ
In short: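 Readout is reporter transcript abundance, quantified by fluorescent RT-PCR products separated on capillary electrophoresis. Human HepG2 liver cells carried transiently transfected NR-Gal4 chimera plus GAL4-UAS reporter constructs and were dosed for 24 h; activity scored upward versus DMSO.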

Measured: AC50

[N-]=[N+]=[N-]
not listed: [8] | [9] | [10]
inactive: all other assays above

O=P(Oc1ccccc1)(Oc1ccccc1)Oc1ccccc1
active: [4] 7.17 µM | [7] 49.4 µM
not listed: [9] | [10]
inactive: all other assays above

CCN(CC)C1CCCCC1
not listed: [8] | [10]
inactive: all other assays above

CCOP(=S)(OCC)SCn1nnc2ccccc2c1=O
active: [4] 1.61 µM | [6] 3.08 µM
not listed: [10]
inactive: all other assays above

Nc1ccc(Sc2ccc(N)cc2)cc1
active: [4] 62.9 µM | [6] 7.99 µM
not listed: [10]
inactive: all other assays above

c1nc[nH]n1
active: [6] 24.8 µM
not listed: [8] | [9] | [10]
inactive: all other assays above

COP(N)(=S)OC
inactive: all assays above

CCOP(=S)(NC(C)C)Oc1ccccc1C(=O)OC(C)C (configuration not stated)
active: [4] 1.5 µM | [6] 3.51 µM
not listed: [8] | [10]
inactive: all other assays above

c1ccc2c(c1)sc1ccccc12
active: [6] 63.7 µM
not listed: [10]
inactive: all other assays above

O=S(=O)(F)C(F)(F)C(F)(F)C(F)(F)C(F)(F)C(F)(F)C(F)(F)C(F)(F)C(F)(F)F
inactive: all assays above

CCCCN(CC)C(=O)SCCC
active: [6] 100 µM
not listed: [9]
inactive: all other assays above

ClC(Cl)=C(c1ccc(Cl)cc1)c1ccccc1Cl
active: [2] 177 µM | [6] 2.02 µM | [7] 100 µM
not listed: [9]
inactive: all other assays above

CCCCOCCOP(=O)(OCCOCCCC)OCCOCCCC
not listed: [8] | [9] | [10]
inactive: all other assays above

C/C(=N\NC(=O)Nc1cc(F)cc(F)c1)c1ncccc1C(=O)O
not listed: [9] | [10]
inactive: all other assays above

O=C(O)C(F)(OC(F)(F)C(F)(F)C(F)(F)F)C(F)(F)F (configuration not stated)
inactive: all assays above

Nc1ccc2ccccc2c1
not listed: [10]
inactive: all other assays above

c1ccc(OP(Oc2ccccc2)Oc2ccccc2)cc1
active: [1] 100 µM | [6] 74.9 µM
not listed: [9] | [10]
inactive: all other assays above

CO/N=C(/C(=O)OC)c1ccccc1COc1ccccc1C
active: [4] 13 µM | [6] 2.6 µM | [7] 35.2 µM
not listed: [8] | [9]
inactive: all other assays above

O=c1ssc(Cl)c1Cl
active: [1] 53 µM | [4] 52.6 µM | [7] 45.8 µM
inactive: [2] | [3] | [5] | [6]

CCOP(=S)(S)OCC
not listed: [8] | [9]
inactive: all other assays above

CC1(C)CN=C(NN=C(/C=C/c2ccc(C(F)(F)F)cc2)/C=C/c2ccc(C(F)(F)F)cc2)NC1
inactive: [4] | [5] | [7] | [8]
active: [1] 19.4 µM | [2] 4.22 µM | [3] 11.1 µM | [6] 4.59 µM

COC(=O)C(F)(F)C(F)(F)OC(F)(C(F)(F)F)C(F)(F)OC(F)=C(F)F (configuration not stated)
active: [1] 9.92 µM | [3] 87.4 µM | [4] 18.3 µM | [6] 30.3 µM and 13.7 µM
inactive: [1] | [2] | [3] | [4] | [5] | [6] | [9] | [7] | [10] | [8]

Nc1cc2c3c(c1)C(c1ccccc1)=N[C@@H](NC(=O)c1cccnc1)C(=O)N3CC2
inactive: [1] | [2] | [3] | [5] | [6]
active: [4] 38.4 µM | [7] 92.1 µM

O=C(O)C(F)(F)OC(F)(F)C(F)(F)OC(F)(F)F
inactive: all assays above

OCC(F)(F)OC(F)(F)C(F)(F)OC(F)(F)C(F)(F)OC(F)(F)F
active: [6] 6.04 µM and 4.34 µM
inactive: all other assays above
